# Reference: PubChem BioAssay AID1159580 (chemical genetic matrix, 2015)
# Hit rate of the full screen: of about 5,500 compounds, about 2,000 (36%) were called active. Roughly 18% stayed inconclusive and do not appear here. This is one part of the list. Unmarked numbers belong to inactive results. Cut-off read from the data, not from the text of the source: active = normalized growth mostly below about 0.91 (no sharp cut-off); inconclusive = no clear call, values can overlap the other calls; inactive = mostly above about 0.92.
# Assay: chemical genetic growth profiling, strain panel (AID 1159580);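 note: tested at 20 µM; growth read once vehicle control cultures reached saturation at 30 °C; 1 = growth at the plate median or of vehicle wells; lower values mean less growth of the strain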
# Conditions: S. cerevisiae deletion strains, growth OD
# [1] = locus YDL101C, strain DUN1, hits give low values
# [2] = locus YHR030C, strain SLT2, hits give low values
structure (smiles),measurement,setting,value
O=[N+]([O-])c1cc(C(F)(F)F)ccc1-n1ccc(-c2cccs2)n1,normalized growth,"locus YAR019C, strain CDC15, hits give low values",0.953
same,normalized growth,"locus YBL105C, strain PKC1, hits give low values",0.952
same,normalized growth,"locus YBR135W, strain CKS1, hits give low values",0.948
same,normalized growth,"locus YBR136W, strain MEC1, hits give low values",0.954
same,normalized growth,"locus YBR160W, strain CDC28, hits give low values",0.956
same,normalized growth,"locus YDL017W, strain CDC7, hits give low values",0.955
same,normalized growth,"locus YDL028C, strain MPS1, hits give low values",0.958
same,normalized growth,[1],0.959
same,normalized growth,"locus YDL108W, strain KIN28, hits give low values",0.951
same,normalized growth,"locus YDL132W, strain cdc53, hits give low values",0.96
same,normalized growth,"locus YDL214C, strain PRR2, hits give low values",0.88
same,normalized growth,"locus YDR052C, strain DBF4, hits give low values",0.951
same,normalized growth,"locus YDR054C, strain cdc34, hits give low values",0.95
same,normalized growth,"locus YDR226W, strain ADK1, hits give low values",0.952
same,normalized growth,"locus YDR477W, strain SNF1, hits give low values",0.879
same,normalized growth,"locus YER123W, strain YCK3, hits give low values",0.846
same,normalized growth,"locus YER133W, strain GLC7, hits give low values",0.846
same,normalized growth,"locus YFL009W, strain cdc4, hits give low values",0.952
same,normalized growth,"locus YFL029C, strain CAK1, hits give low values",0.952
same,normalized growth,"locus YFR003C, strain YPI1, hits give low values",0.951
same,normalized growth,"locus YFR019W, strain FAB1, hits give low values",0.945
same,normalized growth,"locus YFR028C, strain CDC14, hits give low values",0.952
same,normalized growth,"locus YGR040W, strain KSS1, hits give low values",0.882
same,normalized growth,"locus YGR052W, strain FMP48, hits give low values",0.933
same,normalized growth,"locus YGR092W, strain DBF2, hits give low values",0.754
same,normalized growth,[2],0.76 (active)
same,normalized growth,"locus YHR079C, strain IRE1, hits give low values",0.87
same,normalized growth,"locus YHR082C, strain KSP1, hits give low values",0.968
same,normalized growth,"locus YHR205W, strain SCH9, hits give low values",0.913
same,normalized growth,"locus YIL147C, strain SLN1, hits give low values",0.957
same,normalized growth,"locus YJL095W, strain BCK1, hits give low values",0.863
same,normalized growth,"locus YJL128C, strain PBS2, hits give low values",0.897
same,normalized growth,"locus YJL157C, strain FAR1, hits give low values",0.84
same,normalized growth,"locus YJR016C, strain ILV3, hits give low values",0.958
same,normalized growth,"locus YJR066W, strain TOR1 (second series), hits give low values",0.839
same,normalized growth,"locus YJR066W, strain TOR1, hits give low values",0.889
same,normalized growth,"locus YKL048C, strain ELM1, hits give low values",0.914
same,normalized growth,"locus YKL067W, strain YNK1, hits give low values",0.88
same,normalized growth,"locus YKL101W, strain HSL1, hits give low values",0.875
same,normalized growth,"locus YKL193C, strain SDS22, hits give low values",0.957
same,normalized growth,"locus YKL203C, strain TOR2, hits give low values",0.919
same,normalized growth,"locus YLR113W, strain HOG1, hits give low values",0.789 (active)
same,normalized growth,"locus YLR133W, strain CKI1, hits give low values",0.88
same,normalized growth,"locus YLR403W, strain SFP1, hits give low values",0.804
same,normalized growth,"locus YML070W, strain DAK1, hits give low values",0.87
same,normalized growth,"locus YMR001C, strain CDC5, hits give low values",0.947
same,normalized growth,"locus YMR205C, strain PFK2 (second series), hits give low values",0.896
same,normalized growth,"locus YMR277W, strain FCP1, hits give low values",0.958
same,normalized growth,"locus YNL006W, strain LST8, hits give low values",0.956
same,normalized growth,"locus YNL020C, strain ARK1, hits give low values",0.861
same,normalized growth,"locus YNL161W, strain CBK1, hits give low values",0.949
same,normalized growth,"locus YNL183C, strain NPR1, hits give low values",0.92
same,normalized growth,"locus YNL207W, strain RIO2, hits give low values",0.947
same,normalized growth,"locus YNL222W, strain SSU72, hits give low values",0.965
same,normalized growth,"locus YNL307C, strain MCK1 (second series), hits give low values",0.862
same,normalized growth,"locus YOL078W, strain AVO1, hits give low values",0.952
same,normalized growth,"locus YOL136C, strain PFK27, hits give low values",0.883
same,normalized growth,"locus YOR061W, strain CKA2, hits give low values",0.827
same,normalized growth,"locus YOR119C, strain RIO1, hits give low values",0.932
same,normalized growth,"locus YOR231W, strain MKK1, hits give low values",0.886
same,normalized growth,"locus YOR329C, strain SCD5, hits give low values",0.947
same,normalized growth,"locus YPL031C, strain PHO85, hits give low values",0.872
same,normalized growth,"locus YPL153C, strain RAD53, hits give low values",0.92
same,normalized growth,"locus YPL204W, strain HRR25, hits give low values",0.885
same,normalized growth,"locus YPL209C, strain IPL1, hits give low values",0.959
same,normalized growth,"locus YPL256C, strain CLN2, hits give low values",0.864
same,normalized growth,"locus YPR025C, strain CCL1, hits give low values",0.95
same,normalized growth,"locus YPR106W, strain ISR1, hits give low values",0.954
same,normalized growth,"locus YPR111W, strain DBF20, hits give low values",0.936
same,normalized growth,"strain NNK1, hits give low values",0.926
same,normalized growth,"strain TSCII, hits give low values",0.955
FC(F)(F)c1ccnc(-n2ccc(-c3cccs3)n2)n1,normalized growth,"locus YAL013W, strain DEP1, hits give low values",0.94
same,normalized growth,"locus YBR229C, strain ROT2, hits give low values",0.964
same,normalized growth,"locus YCL061C, strain MRC1, hits give low values",0.926
same,normalized growth,[1],0.916
same,normalized growth,"locus YDR150W, strain NUM1, hits give low values",0.987
same,normalized growth,"locus YEL061C, strain CIN8, hits give low values",0.946
same,normalized growth,"locus YGR078C, strain PAC10, hits give low values",0.973
same,normalized growth,"locus YGR229C, strain SMI1, hits give low values",0.972
same,normalized growth,[2],0.457 (active)
same,normalized growth,"locus YHR087W, strain rtc3, hits give low values",1.01
same,normalized growth,"locus YJR043C, strain POL32, hits give low values",0.963
same,normalized growth,"locus YJR075W, strain HOC1, hits give low values",0.964
same,normalized growth,"locus YKL190W, strain CNB1, hits give low values",0.952
same,normalized growth,"locus YLR039C, strain RIC1, hits give low values",0.733 (active)
same,normalized growth,"locus YLR058C, strain SHM2 (second series), hits give low values",0.982
same,normalized growth,"locus YLR085C, strain ARP6, hits give low values",0.528 (active)
same,normalized growth,"locus YLR262C, strain YPT6, hits give low values",0.795 (active)
same,normalized growth,"locus YML094W, strain GIM5, hits give low values",0.887
same,normalized growth,"locus YMR219W, strain ESC1, hits give low values",0.995
same,normalized growth,"locus YMR263W, strain SAP30, hits give low values",0.955
same,normalized growth,"locus YNL128W, strain TEP1, hits give low values",0.953
same,normalized growth,"locus YNL153C, strain GIM3, hits give low values",0.955
same,normalized growth,"locus YNL298W, strain CLA4 (second series), hits give low values",0.815 (active)
same,normalized growth,"locus YNL322C, strain KRE1, hits give low values",0.994
same,normalized growth,"locus YNR030W, strain Alg12, hits give low values",0.891
same,normalized growth,"locus YOL006C, strain TOP1, hits give low values",0.64 (active)
same,normalized growth,"locus YPL055C, strain LGE1, hits give low values",0.881
same,normalized growth,"locus YPL241C, strain CIN2, hits give low values",0.9
same,normalized growth,"locus YPR135W, strain CTF4, hits give low values",0.535 (active)
